IL-2 act = activates IL-2 in a cell-based reporter assay; IL-2 activation reporter assay, cell-based qHTS; stimulated with anti-CD3/CD4/CD28 beads; in transgenic mouse T cells; activation, % (series mostly up to about 46 µM); 0.065% of 360,000 active; AID 652025; in the data active = activation above about 50%; inconclusive = mostly about 30% to 49%; also: 0% is about no effect
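Quantitative HTS in unstimulated transgenic mouse T cells, with memory T cells as non-tolerant control and PMA/ionomycin as tolerance-bypass control. Compound pretreatment lasted 60 minutes before 18 h bead stimulation; EGFP/DsRed fluorescence read.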
ELG1 repair inh = inhibitors of ELG1-dependent DNA repair in HEK293T cells; HEK293T ELG1-luciferase reporter, luminescence, 16 h; DNA damage induced by 5-fluorouridine; Potency, µM (titrated, usually from 46.1 µM), without a hit: top-dose activity change, negative = inhibition, hits mostly inhibitors; 2.3% of 330,000 active; also: potency is read from the fitted curve at half-maximal effect; % is scaled to controls: 0 for no effect and ±100 for the full control effect; nearly all actives have a fitted effect of over 55% in size
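In this reporter screen, reduction of luminescence relative to DMSO vehicle indicated activity. Compounds and 5-fluorouridine were added together to 2,000 cells per well, incubated for 16 hr at 37 °C, then developed with ONE-Glo.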
Nrf2 ARE act = Nrf2 pathway activation | AREc32 ARE-luciferase reporter (MCF7-derived line), luminescence, 24 h | 0.31% of 410,000 active | Potency, µM (highest dose often 46.1 µM), for inactives: top-dose activation, hits mostly activators | AID 624171; also: potency is read from the fitted curve at half-maximal effect; % of control where 0% means no effect; nearly all actives have a fitted effect of over 65% in size
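For detection, Steady-Glo was added and plates sat 30 min at RT; before that, AREc32_Fluc cells grown overnight in OPTI-MEM/5% FBS had been treated with 23 nL compound for 24 hr at 37 deg C.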
BRCA1 expr up = increases BRCA1 expression. MCF7-BRCA1-FFLuc reporter, luminescence, 48 h; response scale: scaled: vehicle 0%, 10 µM genistein 100%. Potency, µM (highest dose often 46.1 µM), for inactives: at the top dose activation, actives largely listed as activators. 1.1% of 380,000 active; also: potency is read from the fitted curve at half-maximal effect; nearly all actives have a fitted effect of over 80% in size
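Cells: MCF7-BRCA1-FFLuc, 2000/well. Exposure: 48 h, 37 °C, 5% CO2. Read: luminescence, 15 min post-substrate. Controls: genistein 10 microM (maximal activation), DMSO (neutral).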
* = called active by the depositor; ? = inconclusive; / = no result given; [ ] = dose if it differs, or a comment. Most compounds without a hit are left out; they make up all but 3.1% or so of the library. Unless noted, calls follow the shape of the dose curve; as a rule, active = well fitted curve in the direction sought with a large enough effect; inconclusive = small, poorly fitted or top-dose-only effect, or another doubt; inactive = no such curve, though single readings can be large; an effect the other way counts as inactive or inconclusive.

SMILES	IL-2 act	ELG1 repair inh	Nrf2 ARE act	BRCA1 expr up
Cn1nnnc1Sc1ncnc2scc(-c3ccc4c(c3)OCO4)c12	-3.0	-21.8%	?	-97.4%
COc1cccc(/C=C/C(=O)NCCc2ccc(OC)c(OC)c2)c1	0.4	-0.7%	-0.2%	-8.9%
COc1cc(OC)cc(C(=O)Nc2ccc(N3CCN(C(=O)c4cccs4)CC3)cc2)c1	-0.7	14.6µM*	0.0%	-61.3%
CCOc1ccc(NC(=O)CSc2nccn2C2CCCC2)cc1	/	/	0.8%	/
CC1(C(=O)Nc2ccc3c(c2)OCCO3)CN(S(C)(=O)=O)CC(=O)N1CCc1c[nH]c2ccccc12 (centres undefined)	-0.6	/	/	/
c1ccc2c(c1)[nH]c1c(N3CCC4(CC3)OCCO4)ncnc12	-0.3	20.6µM*	3.4%	-57.6%
COC1=CC(=Cc2c(N)n3nc(CC(=O)N4CCCCC4)sc3nc2=O)C=C(OC)C1=O	84.9*	14.4%	-0.1%	0.0%
COc1cc(-c2csc(N3CCOCC3)n2)cc(OC)c1OC	1.6	-8.8%	3.1%	-15.7%
Clc1c(-c2ccccc2)nc2ccccn12	-1.4	?	11.2µM*	38.6%
COc1ccc2[nH]c3nc(SCc4nnc(-c5ccccc5)o4)nnc3c2c1	-1.7	16.4µM*	0.6%	-24.0%
O=C1CCCc2cc3c(cc21)CC1(C3)Cc2cc3c(cc2C1)C(=O)CCC3	-3.6	13µM*	-0.8%	-43.7%
COCCCNC(=O)COc1ccc(Br)cc1Cl	1.0	?	2.5%	12.6µM*
CC(C)(C)c1ccc(S(=O)(=O)N2CCC(Oc3ccc(-n4cnnn4)cc3)CC2)cc1	/	/	0.5%	/
Cc1ccc(-c2csc(NC(=O)C3CC(=O)N(c4ccc5c(c4)OCCO5)C3)n2)o1 (centres undefined)	/	/	/	0.0%
CSc1ccccc1OCc1cc(C(=O)NC2CCOC2)no1 (centres undefined)	-1.3	?	2.9%	12.6µM*
C=CCNC(=O)c1c(N)n(-c2cccc(S(N)(=O)=O)c2)c2nc3ccccc3nc12	-1.3	9.2µM*	3.4%	-37.0%
COc1ccc(-c2cc(C(F)F)n3ncc(C(=O)NCC4CCCO4)c3n2)cc1 (centres undefined)	0.1	2.06µM*	0.0%	-10.1%
CCOC(=O)c1sc(NC(=O)c2ccc(S(=O)(=O)N(C)C)cc2)cc1C	-0.6	16.4µM*	-0.9%	0.6%[1.84 µM]
COc1cccc(CN(C)C(=O)Cc2c[nH]c3ccccc23)c1	-1.3	16.9%	3.3%	11.0%
CCN(CC)C(=O)c1c(NC(=O)c2ccccc2F)sc2c1CCC(C(C)(C)C)C2 (centres undefined)	/	/	4.6%	/
CC(=O)c1sc(-c2ccccc2)cc1NS(=O)(=O)c1ccc(C)cc1	0.8	-17.7%	2.4%	-28.3%
O=C(CC(=O)OCc1ccccc1)OCc1ccccc1	2.1	/	-0.6%	11.3%
CCCCN1C(=O)C(=O)N(c2ccccc2)C1=S	-0.2	?	1.4%	5.01µM*
O=C(CC(c1cccs1)N1Cc2ccccc2C1=O)Nc1ccccc1F (centres undefined)	/	/	2.5%	-10.7%
CC1=C(C(=O)Nc2ccccc2)C(c2ccc(O)cc2)n2nc(-c3ccc(Cl)cc3)nc2N1 (centres undefined)	/	/	-1.2%	/
SMILES	IL-2 act	ELG1 repair inh	Nrf2 ARE act	BRCA1 expr up
O=C(CNC(=O)c1cccs1)N/N=C/c1ccc(O)cc1O	1.7	?	0.4%	-22.9%
CC(C)CC(C)NNC(=O)c1cc2ccccc2[nH]1 (centres undefined)	0.3	?	3.0%	29.1%
CNc1ccccc(C(=O)/C=C/c2ccccc2OC)c1=O	1.0	23.1µM*	?	-76.6%
CCN(c1ccccc1)S(=O)(=O)c1ccc(Cl)c(NC(=O)CNCc2ccccc2OC)c1	-6.2	18.3µM*	1.1%	-46.4%
COc1cc(OC)c(NC(=O)N2CCc3cc(S(=O)(=O)N4CCC(C)CC4)ccc32)cc1Cl	/	/	-0.3%	/
C=CCNc1ncnc2c1ncn2[C@H]1CN(CCc2ccccc2)C[C@@H](CO)O1	0.1	/	-0.1%[9.22 µM]	-1.1%
O=C(CNC(=O)C1CCCCC1)OCC(=O)c1ccc([N+](=O)[O-])cc1	/	/	/	0.0%
CN(C)c1nc(OCCNC(=O)COc2ccc(Cl)cc2Cl)nc(N(C)C)n1	-0.8	20.6µM*	-0.8%	-7.3%
O=C(/C=C/c1ccc(OCCCF)cc1)Nc1ccnc(-c2cccnc2)n1	10.4	7.3µM*	-0.3%	-15.7%
CSCCC(C(=O)NC(C)(C)C)n1c(-c2ccc(C)cc2)nc2ccccc21 (centres undefined)	1.8	/	/	/
CN1CCN(c2ccc(S(=O)(=O)N3CCOCC3)cc2NC(=O)CC(C)(C)C)CC1	0.1	21.3%	-0.6%	2.1%
CN(c1ccc(C(=O)NCCSCc2c(F)cccc2Cl)cc1)S(C)(=O)=O	5.5	13µM*	-0.7%	-22.3%
N#CC1=C2C=Cc3ccccc3N2CCCC1=O	-0.4	?	3.0%	2.51µM*
O=C(Nc1ccc(C(=O)O)cc1)/C(=C\C=C\c1ccccc1)NC(=O)c1cccc(Br)c1	-2.4	8.4%	-0.8%	-36.1%
N#C/C(C(=O)N1CCCCC1)=C1\Nc2ccccc2S1	-0.3	?	-0.8%	8.91µM*
COc1ccc(/C=C/c2ccncc2)cc1	-0.8	?	3.2%	10µM*
O=S1(=O)C=C[C@@H](COCc2ccccc2)N1Cc1ccc(Br)cc1	-0.4	/	4.2%	3.9%
COc1cc2c(NC3CCN(C(C)C)CC3)nc(N3CCCN(C)CC3)nc2cc1OCCCN(C)C	/	/	/	-10.8%
Cc1cc(C)n(-c2nc(C)c(C)c(=O)n2CC(=O)Nc2cccc([N+](=O)[O-])c2)n1	/	/	21.0%	/
S=C(NCC1CCCO1)N1CCN(c2ccccc2)CC1 (centres undefined)	5.1	?	3.3%	17.8%
O=C(CNCc1ccc(Cl)cc1)Nc1cc(S(=O)(=O)N2CCCC2)ccc1Cl	-0.4	/	0.2%	-40.0%
CCc1nnc(SCC(=O)Nc2ccc(Cl)cc2F)c2cc3occc3n12	/	/	4.8%	/
O=C(Nc1cc2nn(-c3ccccc3)nc2cc1Cl)c1ccco1	0.7	?	1µM*	-4.8%
Cn1c(/C(C#N)=C/c2ccccc2Br)nc2ccccc21	/	/	8.91µM*	/
Cc1ccc(-c2noc(CCC(=O)Nc3ccc(F)cc3Cl)n2)cc1	/	/	-1.1%	/
COC(=O)c1ccc(/C=N/Nc2nc3ccccc3[nH]2)cc1	-3.3	?	2.8%[9.22 µM]	3.16µM*

Screening data (PubChem BioAssay)
